# Source: PubChem BioAssay AID927 (National Center for Advancing Translational Sciences (NCATS), 2007)
# About 65 (0.1%) of roughly 60,000 compounds were called active. The call rests on the fitted dose curve; in most records, active means well fitted inhibition curve with a large enough effect; inconclusive means small, poorly fitted or top-dose-only effect; inactive means no such curve, though single readings can be large or run the other way. This excerpt belongs to a sample that is enriched for actives.
# Biological target: Ubiquitin carboxyl-terminal hydrolase 2 (Homo sapiens) (UniProt O75604)
# Assay: qHTS Assay for Inhibitors of Ubiquitin-specific Protease USP2a; further: nearly all actives have a fitted effect of over 60% in size
# Settings: USP2a enzymatic assay; Potency: qHTS inhibition; series mostly up to 38.3 µM; activity change, negative = inhibition: at the top concentration
# Source text: NIH Molecular Libraries Screening Centers Network [MLSCN]
# NIH Chemical Genomics Center [NCGC]
# PI Name: Nicholson, Ben. Progenra Inc, Malvern, PA
# Homeostasis of cellular proteins is maintained through a combination of synthesis and degradation. The pathway that accounts for the majority of protein degradation is the ubiquitin-proteasomal pathway. Ubiquitin (Ub) is highly conserved in all cells and the generation of a multi-Ub chain typically targets proteins for degradation by the proteasome. However, ubiquitination is highly reversible and dynamic. Deubiquitination, the reverse process, is catalyzed through the action of enzymes referred to as isopeptidases or deubiquitinating enzymes (DUBs). This group of enzymes is collectively responsible for maintaining adequate pools of free ubiquitin and regulating the ubiquitination status of cellular proteins. The class of DUBs referred to as the ubiquitin-specific proteases (USP) family functions endoproteolytically to cleave Ub chains from a wide range of protein substrates. USP2a deubiquitinates fatty acid synthase (FASN) which has recently been identified as an emerging oncology target. To identify inhibitors of USP2a a cell-free assay was employed.
# The reporter enzyme chosen is phospholipase A2 (PLA2), which has an absolute requirement for a free amino terminus. Thus, fusion of a UBL to the N-terminus of PLA2 inactivates PLA2. When the UBL-PLA2 reporter enzyme is cleaved by USP2, the activated reporter can subsequently act on its substrate, which is the commercially available NBD C6-HPC (Invitrogen). Thus, this coupled assay gives a fluorescent read-out, which is generated through the cleavage of the PLA2 reporter enzyme. The assay, developed by Progenra, Inc. uses Ub-PLA2 and USP2a at near equal and low (nM) amounts and has been licensed for sale by LifeSensors, Inc. as the Ub-IsoPro1 kit.
# NCGC Assay Protocol Summary:
# The assay buffer, prepared fresh at the day of the assay, contains 20mM Tris-HCl pH 8.0, 2mM CaCl2, 2mM beta-Mercaptoethanol, 0.1% DMSO. 3ul of 40nM (20nM final) USP2 core, which is stored on ice, is dispensed into a medium-binding black solid Kalypsys 1,536 well plate using the Kalypsys dispenser. The assay plate is then pinned with 23nL compound with the Kalypsys pintool in columns 5-48. The controls are pinned as follows: column 1&2 two-fold dilutions of 2M NEM in duplicate; column 3 DMSO; column 4 2M NEM (final concentration 38.2mM). The assay plate is incubated at RT for 30min. Subsequently, 3uL of 40nM (20nM final) Ub-PLA2 and 40uM (20uM final) NBD C6-HPC (stored on ice and protected from light) were dispensed into the plate using the Kalypsys dispenser. Plates were read immediately (0 Hour) on an Envision (Perkin Elmer) plate reader using the following wavelengths Ex 460nm /Em 535nm. Then, the assay plates were incubated for 2.5 hours and read again on the Envision using the same settings
# Data were normalized to the to AC100 inhibition (NEM). Concentration-response curves were fitted to the normalized data and the concentration-response curves were then classified based on curve quality (r2), response magnitude and degree of measured activity. The time zero reading was used to flag fluorescence artifacts.
# Keywords: ubiquitination, deubiquitination, proteases, profluorescent, MLSMR, MLSCN, NIH Roadmap, qHTS, NCGC
# Sequence of Ubiquitin carboxyl-terminal hydrolase 2 (Homo sapiens) (O75604 whole entry, looked up): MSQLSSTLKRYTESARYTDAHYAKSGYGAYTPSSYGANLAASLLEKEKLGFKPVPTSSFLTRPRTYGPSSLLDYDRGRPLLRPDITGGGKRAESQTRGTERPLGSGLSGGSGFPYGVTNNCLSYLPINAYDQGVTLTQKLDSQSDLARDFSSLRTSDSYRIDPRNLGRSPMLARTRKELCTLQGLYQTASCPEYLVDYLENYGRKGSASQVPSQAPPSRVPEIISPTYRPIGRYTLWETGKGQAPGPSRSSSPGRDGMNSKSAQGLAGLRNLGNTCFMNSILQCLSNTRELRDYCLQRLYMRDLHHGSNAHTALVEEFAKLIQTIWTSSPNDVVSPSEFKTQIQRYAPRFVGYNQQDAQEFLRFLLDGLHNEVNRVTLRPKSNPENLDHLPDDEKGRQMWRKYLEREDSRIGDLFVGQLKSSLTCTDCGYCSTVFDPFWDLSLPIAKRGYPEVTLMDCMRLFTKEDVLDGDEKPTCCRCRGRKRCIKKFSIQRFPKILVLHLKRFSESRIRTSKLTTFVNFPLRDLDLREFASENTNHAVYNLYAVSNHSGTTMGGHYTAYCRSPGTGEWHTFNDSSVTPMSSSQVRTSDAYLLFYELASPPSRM
row,Structure (SMILES),"activity change, negative = inhibition"
1,N#CC1=C(N)Oc2cc(O)ccc2C1C1CCCCC1 (configuration not stated),-16.2% (inactive)
2,C=CCn1c(CSc2nc3ccccc3s2)nnc1SCC(=O)NCc1ccco1,22.9% (inactive)
3,CC(=NCc1ccco1)C1=C(O)c2ccccc2C1=O,9.53% (inactive)
4,CCC1(C)Cc2c(sc3nc4n(c(=O)c23)CCCS4)CO1 (configuration not stated),20% (inactive)
5,COc1c(C(C)C)oc2cc3oc(=O)ccc3cc12,1.16% (inactive)
6,c1csc(-c2cn3c(n2)SCC3)c1,15.3% (inactive)
7,O=C(O)C(O)[C@@](O)(Cc1ccc(O)cc1)C(=O)O (some centres not stated),-9.13% (inactive)
8,Cc1nnc(SCCCn2c(N3CCCCC3)nc3c2c(=O)[nH]c(=O)n3C)s1,1.5% (inactive)
9,CCC(=O)N1c2ccc(S(=O)(=O)CCC(=O)N3CCN(c4ccccc4)CC3)cc2CC1C (configuration not stated),9.9% (inactive)
10,C=C(C)C1CC=C(CO)CC1 (configuration not stated),-3.8% (inactive)
11,Cc1ccc(N(C(=O)CC2NC(=O)NC2=O)C2(C(=O)NC3CCCC3)CCCCC2)cc1 (configuration not stated),14% (inactive)
12,COc1ccc2occ(C(=O)c3ccc(N=C(C)N(C)C)cc3)c2c1,11.4% (inactive)
13,CN(Cc1ccco1)c1ncncc1-c1ccoc1,-5.34% (inactive)
14,CN1CCCC1CCO[C@@](C)(c1ccccc1)c1ccc(Cl)cc1 (some centres not stated),-0.877% (inactive)
15,O=C(Nc1ccc2c(c1)OCO2)C1CC(c2c(F)cccc2Cl)=NO1 (configuration not stated),-8.71% (inactive)
16,CS(=O)(=O)N1CCC2(CC1)CN(Cc1cc(C(F)(F)F)cc(C(F)(F)F)c1)C2,22.6% (inactive)
17,CC1(C)CC(=O)C=C(NCCCN2CCCC2=O)C1,-3.87% (inactive)
18,CC1(C)OC2CO[C@]3(COS(N)(=O)=O)OC(C)(C)OC3C2O1 (some centres not stated),-7.19% (inactive)
19,COc1ccc(N2CCN(CCNC(=O)c3nnc(Cc4c(F)cccc4Cl)o3)CC2)cc1,15.6% (inactive)
20,O=C(NCc1ccc2c(c1)OCO2)c1cc2c(s1)CS(=O)(=O)C2,39.2% (inactive)
21,CN1CCC2(CC1)CCN(S(=O)(=O)c1ccccc1)CC2,-6.81% (inactive)
22,CCOc1ccccc1Nc1nnc(SCc2ccc(C(=O)OC)o2)s1,10.2% (inactive)
23,O=C(Oc1cc(OC(=O)c2ccccc2)c2c(c1)OC(c1ccc(OC(=O)c3ccccc3)c(OC(=O)c3ccccc3)c1)[C@@H](OC(=O)c1ccccc1)C2)c1ccccc1 (some centres not stated),5.9% (inactive)
24,O=C(NCCSc1ccccc1)c1ccco1,4.74% (inactive)
25,COc1ccc(C2CC(=O)C=C(NCC3CCCO3)C2)cc1 (configuration not stated),2.62% (inactive)
26,CCOC(=O)N1CCN(C(=O)COc2ccc(Br)cc2)CC1,10.7% [at 7.66 µM] (inactive)

row,Structure (SMILES),"activity change, negative = inhibition"
1,Fc1cccc(/C=N\N=C/c2cccc(F)c2)c1,-4.64% (inactive)
2,COC(=O)c1cccc(NC(=O)CSc2nc(C)cc(=O)[nH]2)c1,-2.63% (inactive)
3,CCC1CCCCN1C(=O)Nc1cccc(NC(=O)N2CCCCC2CC)c1 (configuration not stated),20.3% (inactive)
4,O/N=C1\CC2(Cc3nonc31)OCCO2,-8.23% (inactive)
5,CC(C)(O)CCC(O)[C@@](C)(O)C1CC[C@]2(O)C3=CC(=O)C4CC(O)C(O)C[C@]4(C)C3CC[C@]12C (some centres not stated),-9.42% (inactive)
6,O=C(CN1CCOCC1)Nc1c(-c2ccccc2)c2cc(Br)ccc2[nH]c1=O,21.4% (inactive)
7,O=C(Cn1c(=O)sc2ccccc21)Nc1ccc2c(c1)OCCO2,7.89% (inactive)
8,CC12C(=O)N(n3cnnc3)C(=O)C1C1C=CC2C1 (configuration not stated),0.802% (inactive)
9,O=C(c1cc(C(F)(F)F)cc(C(F)(F)F)c1)N1CCC2(CCCN(Cc3ccncc3)C2)CC1,53.1% (inactive)
10,COC1[C@H](OC(N)=O)C(O)[C@H](Oc2ccc3c(O)c(NC(=O)c4ccc(O)c(CC=C(C)C)c4)c(=O)oc3c2C)OC1(C)C (some centres not stated),5.79% (inactive)
11,CCN(Cc1ccncc1)C(=O)c1cccc(S(=O)(=O)N2CCOCC2)c1,-1.77% (inactive)
12,CCCCNc1nc2ccccc2nc1NS(=O)(=O)c1cccs1,11.4% (inactive)
13,CC(=O)N1CCN(CCN=CC2=C(O)CC(C)(C)CC2=O)CC1,0.95% (inactive)
14,CC(C)OCCCNC(=O)C1CC(=O)N(C2CCCCCCC2)C1 (configuration not stated),6.61% (inactive)
15,CCOc1c(N2CCCCC2)c(=O)c1=O,-9.98% (inactive)
16,CCOC(=O)Cc1csc(NC(=O)C(C)(C)C)n1,4.85% (inactive)
17,CCN(CC)S(=O)(=O)c1ccc(NC(=O)CN(c2cccc(F)c2)S(C)(=O)=O)cc1,25.7% (inactive)
18,COC(=O)N1CCC[C@@]2(CCN(C(=O)NC(C)C)C2)C1,6.83% (inactive)
19,O=C(O)c1ccc(COCC(F)(F)F)cc1,-7.83% (inactive)
20,O=C(NC1CCN(Cc2ccccc2)CC1)c1ccccc1F,6.93% (inactive)
21,COc1cccc(C(CC(=O)NCCN2CCOCC2)NS(=O)(=O)c2ccc(C)cc2)c1OC (configuration not stated),4.84% (inactive)
22,COc1ccc(CNC2CCCCC2)cc1,6.59% (inactive)
23,CS(=O)(=O)N1CCC2(CCN(c3ccncc3)CC2)CC1,-3.96% (inactive)
24,O=C1CCC(=O)N1CCOP1(=O)COc2ccccc2OC1,-1.14% (inactive)
25,O=C(NCCCN1CCCCCC1)C1CC(=O)N(C2CCCC2)C1 (configuration not stated),4.66% (inactive)
26,FC(F)(F)c1ccccc1-c1nc(-n2ccnc2)c2ccccc2n1,-26.3% (inactive)
